This is part of a sample that, as a whole, favours compounds with a hit. Of some 83,000 tested, about 20% had one in any assay.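 Activity criterion: percent growth below 10, measured after cells in 96-well plates were exposed to a single compound concentration for 48 hours.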 Activity calls are given as the source filed them.

The test concerns NCI-H522 lung. In words: NCI-60 one-dose screen, 48 h (100 = growth as untreated, 0 = no growth, -100 = all killed). To be noted: 10 µM unless noted. How it is done:
Growth inhibition of the NCI-H522 human Non-Small Cell Lung tumor cell line is measured as a screen for anti-cancer activity. Cells are grown in 96 well plates and exposed to the test compound for 48 hours. Compounds are tested at a single concentration, which is 10^-5 M for most compounds. The reported endpoint is percent growth (GI% or GIPRCNT), where numbers from 0 - 100% represent growth inhibition, and numbers from -100% - 0 represent cell death. For example, a value of 40 represents 60% growth inhibition. A value of 0 means no net growth occurred over the course of the experiment. A value of -40 indicates 40% of cells at the beginning of the experiment died by the end of the experiment. A value of -100 means all cells are dead at the end of the experiment.
NCI-60 Human Tumor Cell Lines Screen was performed using the standard one-dose NCI protocol, which is described in more detail at https://dtp.cancer.gov/discovery_development/nci-60/default.htm.
Compounds with GIPRCNT values below 10 were considered active. Activity score was based on GIPRCNT using the following formula: […]
Score is 0 for GIPRCNT values of 100 or above, 50 for GIPRCNT values of 0, and 100 for GIPRCNT values of -100.
On to `c1ccc(-c2nc3nonc3nc2-c2ccccc2)cc1`, for which the growth is 49.2% (inactive).

`c1ccc2c(c1)Nc1ccncc1S2`: the growth was 92.5% (inactive).

With `O=C(/C=C/c1sc(Cl)nc1Cl)c1ccc(F)cc1`, the growth was 86.6% (inactive).

Take `Cc1ccc(C(CC(=O)O)c2c(C)[nH][nH]c2=O)cc1` (stereo not given): the growth was 94.5% (inactive).

Take `NCCNc1nc2ccccc2c2c(=O)c3cccc(F)c3sc12`: the growth was 59.2% (inactive).

For `COc1cc(C(=O)c2cc(C)c3[nH]c4ccc(C)cc4c3c2C)cc(OC)c1OC`, the growth was 19.8% (inactive).

Take `COC(=O)C(Cc1ccccc1)NC(=O)NC(=O)NC(=O)CI` (stereo not given): the growth was -82.1% (active).

On to `CN(C)CCCNc1nc2ccccc2c2c(=O)c3cc(F)ccc3sc12`, for which the growth is 39.2% (inactive).

On to `NC1=NC(c2cccc(Br)c2)c2sc3ccc(Cl)cc3c2N1` (stereo not given), for which the growth is 87.8% (inactive).

Take `COc1cccc2nc3n(c12)C(c1c(F)cccc1F)SC3` (stereo not given): the growth is 80.4% (inactive).

In the case of `COc1cc(C2CC(c3ccc(N(C)C)cc3)=NN2C(C)=O)cc(OC)c1OC` (stereo not given), the growth is -5.66% (active).

Turning to `N#C/C(=C\c1cccc2cnccc12)n1nnc2cccc(F)c21`, the growth was 18.3% (inactive).

`CCc1cccc2c3c(sc12)C(c1ccc(F)cc1)C(C#N)=C(N)O3` (stereo not given): the growth was 26.8% (inactive).

`OC(COc1ccccc1Cl)CN1CCN(c2cccc(Cl)c2)CC1` (stereo not given): the growth is 88.5% (inactive).

Turning to `COc1cc2oc(-c3ccc(O)cc3)cc(=O)c2c(O)c1-c1c(OC)cc(O)c2c(=O)cc(-c3ccc(O)cc3)oc12`, the growth is 45.8% (inactive).

In the case of `O=C(CCCCCCSc1nc(-c2ccccc2)cc(-c2ccccc2)n1)NO`, the growth was -0.297% (active).

For the compound `CCOC(=O)/C(C#N)=C\Nc1ccc2ncnc(Nc3ccc(Cl)cc3Cl)c2c1`, the growth is 95.8% (inactive).

For the compound `O=C(Nc1ccc(I)cc1F)c1cc(I)ccc1O`, the growth was -5.05% (active).

Take `NS(=O)(=O)c1ccc(N=Nc2ccc(-c3nn4cc(-c5ccccc5)nc4s3)cc2)cc1`: the growth was 89.9% (inactive).

In the case of `Cc1nc2ccccc2c(/C=C/c2ccccc2)c1C(=O)/C=C/c1ccc(C(F)(F)F)cc1`, the growth is -1.91% (active).

For the compound `COc1ccc2c(c1)nc(NNC(=O)c1cnccn1)c1cccn12`, the growth was 9.5% (active).

Take `Cc1ccc(/C=N\NC(=O)c2[nH]c3ccc(F)cc3c2-c2ccccc2)cc1`: the growth was -42.3% (active).

`O=C1/C(=C/c2ccccc2[N+](=O)[O-])Oc2ccc(O)c(O)c21`: the growth is -18% (active).

In the case of `COc1cc(/C=C/C(=O)/C=C/c2cc(OC)c3c(c2OC)OCO3)c(OC)c2c1OCO2`, the growth is -15.5% (active).

In the case of `COc1cc(C2CC(c3ccc(SC)cc3)=NN2C(C)=O)cc(OC)c1OC` (stereo not given), the growth was 35.2% (inactive).

On to `CCOC(=O)c1sc2ncc(-c3ccc(C)cc3)n2c1C`, for which the growth was 86.2% (inactive).

Regarding `c1ccc2c(-c3nc(-c4c[nH]c5ccncc45)cs3)c[nH]c2c1`, the growth was 56.3% (inactive).

Take `S=c1nc(-c2ccccc2)oc(=NC2CCCCC2)n1C1CCCCC1`: the growth was -25.6% (active).

`COc1ccc2sc3c(NCCCNCCO)nc4ccccc4c3c(=O)c2c1`: the growth was 70.6% (inactive).

Regarding `O=C(N/N=C/[C@H](O)[C@H](O)[C@H](O)CO)c1ccc(NC(=O)c2cccnc2)cc1`, the growth was 92.7% (inactive).

Take `Cc1ccc(-c2nc(N3CCN(C(=O)c4ccc(OC(F)(F)F)cc4)CC3)c3ccccc3n2)cc1`: the growth is 82% (inactive).

`Oc1ccc(-c2nc3ccc4[nH]ncc4c3c3c2CCCC3)c2cccnc12`: the growth is 15% (inactive).

`C=CCNc1ccc2c3c(cccc13)C(=O)N(N1C(=O)c3cccc4cccc(c34)C1=O)C2=O`: the growth was 93.9% (inactive).

Take `CCCCn1c(=O)c(-c2cc(-c3ccc(Cl)cc3)nc(-c3ccc(Cl)cc3)c2)cc2cc(Cl)ccc21`: the growth was 99.3% (inactive).

As for `CC/C=C\C[C@@H]1C/C=C2/C(=O)C=C[C@H]2C/C=C\CCCC(=O)O1`, the growth is -83.4% (active).

Take `CC1=C(SCCC(=O)OC(C[Se]C2=C(C)C(=O)c3ccccc3C2=O)C(=O)NC(C)(C)C)C(=O)c2ccccc2C1=O` (stereo not given): the growth was -48.2% (active).

As for `NCCCNc1nc2ccc(Cl)cc2c2c(=O)c3cc(F)ccc3sc12`, the growth was 62.4% (inactive).

Take `CCc1ccc(Oc2c(-c3ccc(OCc4ccc(Cl)cc4)cc3O)n[nH]c2C(F)(F)F)cc1`: the growth was -22.9% (active).

In the case of `O=c1c2cc(F)ccc2sc2c(NCCN3CCOCC3)nc3ccccc3c12`, the growth is 65.6% (inactive).

As to `COc1ccc(NC(=O)n2nc(/C=C\c3ccc(O)c(OC)c3)cc2/C=C\c2ccc(O)c(OC)c2)cc1`, the growth is -13.5% (active).

The record behind these values is PubChem BioAssay (NCI).
